Max response data for 65 molecules are collected here from PubChem BioAssay AID2314 (National Center for Advancing Translational Sciences (NCATS), 2010).

Each structure is given as a SMILES string. Values joined by “and” are separate entries in the source; they are usually repeats but may differ in a detail not shown here. Equal entries are not always repeated. Hit rate of the full screen: of about 300,000 compounds, about 37,000 (12%) were called active. No stated cut-off is given here; in the data, active means max response mostly above about 13% (no sharp cut-off); inactive means mostly below about 14%. The entries come from a sample that favours actives as a whole.

This test in a line: Cycloheximide Counterscreen for Small Molecule Inhibitors of Shiga Toxin. Further: read at 38.3 µM for the half of the compounds with a filed dose; 0% is about no effect. Conditions: cell reporter, cycloheximide protein synthesis inhibition counterscreen; active compounds read high. On the technique in general: A counterscreen serves to expose hits that act by an unwanted route or on another target.
As for `Cn1cc(CCC(=O)NC2CC2)c2ccccc21`, the max response was -2.88% (inactive).
Take `COc1cc(/C=N\Nc2nc(-c3cccs3)c(NC(C)=O)s2)ccc1O`: the max response was 17.1% (active).
For `COc1ccc(C(=O)COC(=O)Cn2cnc3c2c(=O)n(C)c(=O)n3C)c(OC)c1`, the max response is -1.6% (inactive).
As for `Nc1ccc2nn(-c3ccc(Cl)cc3)nc2c1`, the max response is 39.4% (active).
Under `O=C(Nc1cccc([N+](=O)[O-])c1)N1CCc2ccccc2C1` stands 51.1% (active); under `O=C(N/N=C/c1ccc2c(c1)OCO2)c1ccc(Cn2cc([N+](=O)[O-])cn2)o1`, 12.3% (inactive).
`Cc1cccc(NC(=O)c2sc3nc4c(c(-c5ccco5)c3c2N)CCC4)c1`: the max response is 20.8% (inactive).
With `CCn1c(SCc2ccccc2)nc2c(c1=O)SCC2` the figure was -1.78% (inactive); with `COC(=O)c1ccc(NC(=O)C23CC4CC(C2)CC(n2cnc(Cl)n2)(C4)C3)cc1`, 3.9% (inactive).
Under `O=C(NCc1cccs1)c1ccc(CS(=O)Cc2ccccc2Cl)o1` (stereo not given) stands -1.19% (inactive).
Regarding `O=C1c2ccccc2C(=O)c2c1cccc2N1CCN(Cc2ccccc2)CC1`, the max response is 1.13% (inactive).
For the molecule `O=C(CC1NCCc2ccccc21)Nc1cccc(Cl)c1` (stereo not given), the max response was 30.4% (active).
Regarding `Cn1cncc1COC(=O)c1ccc(Cl)cc1`, the max response was 5.18% (inactive).
Under `COc1ccc(C)cc1S(=O)(=O)N1CCN(S(=O)(=O)c2cc(C(=O)O)ccc2C)CC1` stands 1.26% (inactive); under `O=c1c2c(-c3ccccc3)ccnc2[nH]n1-c1ccccc1`, 9.85% (inactive); under `O=C(O)CCC(=O)Nc1ccc(N2CCOCC2)cc1`, -3.84% (inactive).
With `O=C(O)c1cc(S(=O)(=O)N(Cc2ccccc2)c2cccc(C(F)(F)F)c2)ccc1Cl` the figure was -2.82% (inactive); with `O=C(c1cc(-c2ccncc2)nc2ccccc12)N1CCC2(CC1)OCCO2`, 2.43% (inactive).
As for `O=[N+]([O-])c1ccccc1/C=C/CN1CCC(O)CC1`, the max response was 0.466% (inactive).
With `NC(=O)C1=C[C@H](c2csc3ccccc23)C[C@H](OCc2ccc(CO)cc2)O1` the figure was 20.4% (active); with `Cc1cc(C(=O)NNC(=S)NC(C)c2ccccc2)cs1` (stereo not given), -2.7% (inactive); with `CN1C(=O)C2(OCCCO2)c2cc(Cl)ccc21`, 0.948% (inactive).
With `Cc1ccc(S(=O)(=O)N2CCN(C(=O)CSc3cc(C)ccc3C)CC2)c(C)c1` the figure was 12.6% (inactive); with `O=C(NCc1cccnc1)C(=O)Nc1nc(-c2ccccc2)cs1`, 39.9% (active).
Turning to `CCN1C(=NCCc2cccnc2)N[C@@H](c2ccccc2)[C@H](C(=O)OC)[C@H]1C`, the max response is 3.2% (inactive) and 1.95% (inactive).
As for `O=C(Nc1ccon1)c1cccc(Cl)c1`, the max response is 8.4% (inactive).
As for `Cc1cc(C)c2nc(NC(=O)C3CCCO3)sc2c1` (stereo not given), the max response is 44.3% (active).
Turning to `CC(=O)N[C@@H](C)C(=O)N1CCC(n2nccc2NC(=O)CCCc2ccccc2)CC1`, the max response was 24.6% (active).
As to `CCOCc1nnc(NC(=O)CCS(=O)(=O)Cc2ccccc2)s1`, the max response is -1.02% (inactive).
For the molecule `CC/C(=N\NC(=O)c1c(C)nc2ccccn12)c1ccc(Cl)cc1`, the max response is 6.12% (inactive).
As to `CCc1ccc(-c2nc(SCC(=O)NC3CCCC3)n[nH]2)cc1`, the max response was 18.2% (active).
With `O=C(CCN1CCCCC1)N=Nc1c(O)[nH]c2ccccc12` the figure was 2.5% (inactive).
Under `CC(C)=CCc1c(O)c(CC=C(C)C)c2occ(-c3ccc(O)cc3)c(=O)c2c1O` stands 10.9% (active); under `O=C(c1n[nH]c2c1CCC2)N1CCCC(Nc2cccc(F)c2)C1` (stereo not given), 10.7% (inactive).
Consider `Cc1ccc(-c2c3c(=O)n(C)c(=O)n(C)c3cn2-n2cnnc2)cc1`, for which the max response was 0.742% (inactive).
Regarding `CN1OC(COC(=O)c2ccc(Cl)cc2)CC1c1ccccc1` (stereo not given), the max response is 66.4% (active).
With `Cc1ccc(S(=O)(=O)N2CCN(C(=O)c3cccs3)CC2)cc1` the figure was -2.84% (inactive).
Take `O=C(CCN1C(=O)c2ccccc2C1=O)Nc1cccc(F)c1`: the max response was -3.51% (inactive).
With `CC[n+]1cc(C)ccc1/C=C/c1ccc(N(C)C)cc1` the figure was 12.8% (inactive); with `COc1ccc(OC)c(NC(=O)CN(C)CCOc2ccc(Br)cc2)c1`, -3.46% (inactive); with `COc1cccc(OC)c1C(=O)NC(=S)NCc1ccco1`, 5.2% (inactive).
As for `CN(C)Cc1c(O)ccc2occ(C(O)c3ccccc3)c12` (stereo not given), the max response was 17.6% (active).
On to `CC1CCCN(CC(O)COc2ccc3c(c2)OCO3)C1` (stereo not given), for which the max response was 4.28% (inactive).
As for `N#Cc1ccc(/C=C2\CCn3c2nc2cc(C(=O)O)ccc2c3=O)cc1`, the max response was -2.31% (inactive).
As to `CCCCc1ccc(NC(=O)NCc2cccnc2)cc1`, the max response was 16% (inactive).
On to `O=C(CCC1CCCC1)N=C1SC2CS(=O)(=O)CC2N1Cc1ccccc1` (stereo not given), for which the max response was 0.661% (inactive).
With `Cc1ccc(Nc2nc(N3CCOCC3)nc(N3CCOCC3)n2)cc1Cl` the figure was -3.32% (inactive); with `Cc1cc(C)c2nc(-c3ccco3)cc(C(=O)O)c2c1`, 0.856% (inactive); with `COc1cccc(NC(=S)NC(=O)c2c(Cl)c(C)nn2C)c1`, 18.3% (inactive).
For `CC(C)NC(=O)N1CCN(c2ccncc2S(=O)(=O)N2CCCCC2)CC1`, the max response is 0.305% (inactive).
With `COc1ccc(C(=O)Nc2ccnn2C2CCN(Cc3ccncc3)CC2)cc1` the figure was 7.85% (inactive); with `Cc1nc2sc(C(=O)c3ccccc3)c(N)c2c2c1CCCC2`, 20.5% (active).
As to `O=C(c1cccc(Br)c1)N1CCN(C2=NS(=O)(=O)c3ccccc32)CC1`, the max response was -3.24% (inactive).
As for `CNC(=O)C1CCN(S(=O)(=O)c2c(C)noc2/C=C/c2cccc(C)c2)CC1`, the max response was -3.52% (inactive).
As for `CC1C(=O)N(Cc2ccccc2)c2ccccc2N1C(=O)c1ccccc1` (stereo not given), the max response is 5.44% (inactive).
Under `CCc1c(C)nc(SCC(=O)NC2CCCC2)[nH]c1=O` stands 4.69% (inactive); under `CCn1cc(C(=O)Nc2cc(C)ccc2C)c(=O)c2ccc(C)nc21`, 7.8% (inactive); under `Cc1ccc(Nc2nnc(SCc3ccccc3)s2)cc1`, 24.5% (active).
For the molecule `COc1ccc(-c2nn(-c3ccccc3)cc2C(=O)Nc2nc(CC(C)=O)ns2)cc1`, the max response is 9.17% (inactive).
As for `COC(=O)c1c(NC(=O)C(=O)N2CCCCC2)sc2c1CC(C)(C)OC2`, the max response was -2.72% (inactive).
Take `CC(C)[C@H](NC(=O)N1CCn2c1nc1ccccc12)C(=O)NC1CC1`: the max response was 12.8% (active).
Consider `C[C@@H]1O[C@@H](OC[C@H]2O[C@@H](Oc3cc(O)c4c(c3)O[C@H](c3ccc(O)c(O)c3)CC4=O)[C@H](O)[C@@H](O)[C@@H]2O)[C@H](O)[C@H](O)[C@H]1O`, for which the max response is -3.85% (inactive).
In the case of `COc1ccccc1NC(=O)c1ccc(N2CC3CC(C2)c2cccc(=O)n2C3)c(NC(=O)c2cccnc2)c1` (stereo not given), the max response was -5.5% (inactive).
For `Cc1nc(C)c(C(=O)Nc2cccc(C)c2C)o1`, the max response was -2.15% (inactive).
Regarding `O=C(CCN1CCN(C/C=C/c2ccccc2)CC1)Nc1ccccc1Cl`, the max response was -2.77% (inactive).
